Screening data: PubChem BioAssay, NMMLSC
CIT2-GFP yeast – modulators of CIT2-GFP expression in yeast, primary screen, S. cerevisiae, GFP fusion, multiplex flow cytometry, MLPCN library; S. cerevisiae CIT2-GFP strain, 3 h; 100 means same as DMSO wells; GFP response vs DMSO, % at 10 µM; hit rate 0.065% among 320,000; AID 2029, 2009;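 active means GFP response relative to DMSO above a set limit, near the screen mean plus 3 SD, cut at about 150% in these data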;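 further: ratio of well median GFP fluorescence to mean of DMSO wells on the plate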
RPL19A TOR yeast – RPL19A-GFP expression modulators in yeast, primary screen, cell-based, S. cerevisiae, multiplex flow cytometry, MLPCN. S. cerevisiae RPL19A-GFP strain, 3 h; active compounds read low. hit rate 0.3% among 330,000. percent response vs DMSO, % at 10 µM;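 active means percent response vs DMSO below 50%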;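 further: median channel GFP fluorescence of the barcoded RPL19A-GFP strain; ratio of sample median GFP to plate DMSO average so 100% = DMSO; lower means less RPL19A-GFP as with rapamycin TOR inhibition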
LAP4 TOR yeast – modulators of LAP4-GFP expression in yeast, primary screen, S. cerevisiae, multiplex flow cytometry, MLPCN library; 3 h; median GFP as percent of DMSO wells; GFP response vs DMSO, % at 10 µM; hit rate 0.34% among 320,000; AID 2023, 2009;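 active means GFP response vs DMSO above a set limit, about the screen mean plus 3 SD, cut at about 150% in these data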
AGP1 TOR yeast – modulators of AGP1-GFP expression in yeast TOR pathway, primary screen, cell-based, multiplex flow cytometry, S. cerevisiae, MLPCN library | 3 h; GFP as percent of DMSO wells | GFP response vs DMSO, % at 10 µM | hit rate 0.02% among 320,000;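 active means GFP response relative to DMSO above a set limit, near screen average plus 3 SD, cut at about 150% in these data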;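 further: median GFP channel fluorescence of the gated AGP1 strain per well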
MEP2 TOR yeast – modulators of MEP2-GFP levels in yeast, primary screen, S. cerevisiae, multiplex flow cytometry, MLPCN library | S. cerevisiae MEP2-GFP strain, 3 h; 100% = DMSO control level | GFP response vs DMSO, % at 10 µM | hit rate 0.51% among 330,000;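 active means GFP response versus DMSO above a set limit, roughly screen mean plus 3 SD, cut at about 180% in these data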;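 further: median GFP fluorescence of the barcode-gated MEP2-GFP cells per well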
LAP4 cherry2 – LAP4-GFP expression modulators in yeast, confirmation, cell-based, second cherry pick, flow cytometry; shares compounds with LAP4 TOR yeast; S. cerevisiae LAP4-GFP strain, 3 h; GFP response vs DMSO, % at 10 µM; hit rate 20% among 590; AID 2621, 2010;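 active means GFP signal as percent of the solvent control above about 150%, meaning raised reporter expression, limit read from the data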;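 further: ratio of well median GFP fluorescence to plate DMSO mean so 100% = DMSO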
MEP2-GFP pick2 – modulators of MEP2-GFP levels in yeast, confirmation, S. cerevisiae, flow cytometry GFP, second cherry picks | hit rate 10% among 590 | shares compounds with LAP4 TOR yeast | S. cerevisiae MEP2-GFP strain, 3 h | GFP response vs DMSO, % at 10 µM;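 active means GFP signal above 150% of the solvent control wells, that is a rise of more than half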;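 further: median channel GFP fluorescence of all gated yeast cells per well; ratio of median GFP to plate DMSO average so 100% = DMSO level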
RPL19A-GFP pick2 – RPL19A-GFP modulators in TOR pathway yeast, confirmation, cell-based, S. cerevisiae, flow cytometry, second cherry pick; shares compounds with LAP4 TOR yeast; S. cerevisiae RPL19A-GFP strain, 3 h; active compounds read low; 100% means same as DMSO wells; GFP response vs DMSO, % at 10 µM; hit rate 3% among 590; AID 2623, 2010;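 active means under 65% GFP response relative to DMSO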;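 further: median GFP channel fluorescence per well over the all cells gate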
CIT2-GFP pick2 – modulators of CIT2-GFP expression in yeast, confirmation, flow cytometry, second cherry pick, single plex. shares compounds with LAP4 TOR yeast. S. cerevisiae CIT2-GFP strain, 3 h; DMSO control wells read 100%. GFP response vs DMSO, % at 10 µM. AID 2624, 2010. hit rate 8% among 590;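 active means GFP response vs DMSO above about 150%, limit read from the data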;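 further: median green fluorescence per well over all gated yeast cells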
AGP1 GFP CP2 – AGP1-GFP expression modulators, hit retest, confirmation, cell-based, flow cytometry, S. cerevisiae, cherry pick set 2; shares compounds with LAP4 TOR yeast; S. cerevisiae AGP1-GFP strain, 3 h; percent response vs DMSO, % at 10 µM; 590 tested, under 10 active;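 active means over 150 percent of DMSO response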;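 further: median GFP channel fluorescence over all cells without mother daughter split; sample median GFP divided by mean DMSO control so 100% equals DMSO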
Yeast autofluor – compound autofluorescence in yeast s288c, dose response, artefact control for yeast TOR pathway GFP screen, s288c strain. 610 tested, under 10 active. shares compounds with LAP4 TOR yeast. AID 2757, 2010. fluorescence change (kMESF span) at 33 µM. S. cerevisiae s288c, 520 nm autofluorescence, flow cytometry, 3 h; active compounds read high; zero means same as solvent-only cells;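 active means fluorescence span over the dose series, or activity score, above about 33, limit read from the data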
Yeast autofl DR – autofluorescence of compounds in yeast s288c, dose response, artefact control for yeast TOR pathway GFP screen, primary hits, KU SAR, s288c parental; fluorescence change (span) at 33 µM; S. cerevisiae s288c parental, compound autofluorescence, flow cytometry, 3 h; 110 tested, under 10 active; shares compounds with LAP4 TOR yeast;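 active means fluorescence change span, or the activity score built from it, above 25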
TORC1 bypass – wild-type yeast growth inhibition sparing TORC1 bypass cells, mechanism study for yeast TOR pathway GFP screen, BY4741 wild type, TORC1 bypass strain. S. cerevisiae BY4741 spot growth rating, 48-72 h; active compounds read low. shares compounds with LAP4 TOR yeast. 120 tested, under 10 active. growth rating (0-3) at 30 µM;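 active means growth rating at most 1 for wild type yeast while the TORC1 bypass strain still grows fully, rated 3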
* hit, by the source's call; nt = not tested or not shown; [ ] = another dose, or the depositor's remark. Sampled rows, rich in hits. Any-hit rate of the full collection: about 0.89%.

SMILES | CIT2-GFP yeast | RPL19A TOR yeast | LAP4 TOR yeast | AGP1 TOR yeast | MEP2 TOR yeast | LAP4 cherry2 | MEP2-GFP pick2 | RPL19A-GFP pick2 | CIT2-GFP pick2 | AGP1 GFP CP2 | Yeast autofluor | others
Nc1ccc(Sc2ccc([N+](=O)[O-])cc2)cc1 | 85.6 | 110.2 | 106.2 | 92.3 | 86.1 | nt | nt | nt | nt | nt | nt
[O-][n+]1cccc2c(Br)cc(Br)c(O)c21 | 117.8 | 101.0 | 163.2* | 107.9 | 100.3 | nt | nt | nt | nt | nt | 1.12
CCC(=O)Nc1ccc(NC(=O)c2cc3ccccc3o2)cc1 | 104.6 | 103.6 | 106.5 | 109.9 | 102.7 | nt | nt | nt | nt | nt | 0.2
COc1ccccc1-c1cc(Nc2cc(C)[nH]n2)nc(NCc2ccccc2)n1 | nt | nt | nt | nt | nt | nt | nt | nt | nt | nt | nt | TORC1 bypass=3
COc1ccc(/C=C2\C(=O)ON=C2c2ccccc2)cc1OC | 105.3 | 105.2 | 99.9 | 103.9 | 112.0 | nt | nt | nt | nt | nt | nt
CS(=O)(=O)N1N=C(c2ccccc2)CC1c1ccc2c(c1)OCO2 (stereo not given) | 242.9* | 126.4 | 243.4* | 125.4 | 305.1* | nt | nt | nt | nt | nt | 82.7*
COc1ccc(CCNC2=C(Cl)C(=O)N(CCc3ccc(OC)c(OC)c3)C2=O)cc1OC | 88.4 | 93.4 | 89.2 | 94.5 | 96.0 | nt | nt | nt | nt | nt | 0.1
COc1ccc(-c2nnc3c4ccccc4c(C)nn23)cc1 | 103.7 | 93.1 | 83.5 | 94.1 | 103.7 | nt | nt | nt | nt | nt | nt
CCN(CC)S(=O)(=O)c1cc(NC(=O)COC(=O)c2c(C)noc2C)ccc1C | 99.2 | 100.7 | 94.2 | 99.0 | 97.1 | nt | nt | nt | nt | nt | nt
CNC(=O)c1cccc(N2CCCC2=O)c1 | 82.6 | 98.6 | 87.7 | 94.7 | 89.4 | nt | nt | nt | nt | nt | nt
C=CC[C@H](CC(=O)NCCO)C(=O)N[C@H](COC(=O)[C@H](CC=C)CC(=O)OC(C)(C)C)Cc1c[nH]c2ccccc12 | 86.7 | 84.9 | 80.1 | 71.4 | 86.1 | nt | nt | nt | nt | nt | nt
COc1ccc(C(=O)NC(=S)NNC(=O)c2cnccn2)cc1OC | 95.3 | 96.9 | 154.6*[may fluoresce green] | 79.3 | 104.5 | 168.3* | 154.7* | 102.8 | 126.7 | 90.1 | 0.51
CCn1c(SCC(=O)NCc2cccs2)nc2c1c(=O)n(C)c(=O)n2C | 99.6 | 102.2 | 101.2 | 98.7 | 103.6 | nt | nt | nt | nt | nt | nt
CC(=O)Oc1ccccc1/C=C/c1nc2ccccc2c(=O)o1 | 93.7 | 98.8 | 101.5 | 88.2 | 103.8 | nt | nt | nt | nt | nt | nt
C=C1C(=O)O[C@H]2C1CC[C@@](C)(O)C13C=CC(C)(C21)C1(C3)C(=O)O[C@@H]2C3C(C)=CCC3[C@](C)(O)C[C@H](OC(C)=O)C21 (stereo not given in full) | 107.1 | 107.4 | 92.7 | 102.1 | 103.3 | nt | nt | nt | nt | nt | nt
O=C1CC(c2ccccc2)=NN1c1nc(-c2ccccc2)cs1 | 61.7 | 63.2 | 78.9 | 39.7 | 100.3 | 149.3 | 213.1* | 81.1 | 144.6 | 76.5 | 2.23
Nc1ccccc1C#CC(=O)c1ccccc1 | 96.0 | 85.2 | 227.7* | 121.0 | 117.7 | 179.4* | 143.2 | 85.6 | 121.0 | 130.8 | 0.5
CCOC(=O)c1c(O)c2ccccc2n(CC)c1=O | 84.2 | 74.1 | 141.6 | 81.0 | 106.1 | nt | nt | nt | nt | nt | nt
O=C(CC12CC3CC(CC(C3)C1)C2)N1CCCC1 | 93.2 | 96.3 | 107.3 | 99.5 | 94.2 | nt | nt | nt | nt | nt | nt
CC(C)OC(=O)CSc1nc2ncccc2[nH]1 | 97.0 | 93.5 | 171.3* | 107.0 | 93.4 | 98.1 | 103.2 | 98.8 | 105.2 | 101.3 | nt
CCOc1cc(C2C3=C(CCCC3=O)N(CC(=O)O)C3=C2C(=O)CCC3)ccc1OC | 88.4 | 93.8 | 77.8 | 85.9 | 88.2 | nt | nt | nt | nt | nt | nt
Cn1ncc(S(=O)(=O)Cc2ccccc2)c(Cl)c1=O | 92.8 | 99.8 | 160.7* | 101.3 | 94.0 | nt | nt | nt | nt | nt | 0.2 | Yeast autofl DR=0.84;TORC1 bypass=3
O=C(COC(=O)c1ccco1)Nc1ccc2c(c1)OCO2 | 97.0 | 94.0 | 92.8 | 92.2 | 99.1 | nt | nt | nt | nt | nt | nt
O=C(CS(=O)c1ccccc1[N+](=O)[O-])Oc1ccc(Br)cc1 (stereo not given) | 92.0 | 90.9 | 170.2* | 100.2 | 92.3 | nt | nt | nt | nt | nt | 0.71
O=C(Nc1nnc(-c2ccc3c(c2)CCCC3)o1)c1ccc(Cl)cc1Cl | 52.7 | 55.7 | 83.5 | 34.7 | 109.0 | 153.3* | 211.3* | 104.9 | 161.3* | 93.7 | 0.41
COCCNc1nc(N)c([N+](=O)[O-])c(NCC2CCCO2)n1 (stereo not given) | 98.8 | 99.5 | 93.3 | 98.3 | 96.2 | nt | nt | nt | nt | nt | nt
O=S(=O)(c1cc(Cl)ccc1Br)N1CCCCC1 | 95.5 | 100.7 | 95.6 | 101.8 | 94.5 | nt | nt | nt | nt | nt | nt
O=[N+]([O-])c1ccc(SCCc2ccccn2)cc1 | 103.5 | 98.4 | 127.9 | 97.4 | 110.6 | nt | nt | nt | nt | nt | nt
